This is an account of results in PubChem BioAssay (NCATS).

Molecules are shown by their SMILES. Active and inactive are the calls of the source. The call rests on the fitted dose curve; in most records, active means well fitted inhibition curve with a large enough effect; inconclusive means small, poorly fitted or top-dose-only effect; inactive means no such curve, though single readings can be large or run the other way.

The nature of the assay: qHTS assay for measurement of the activity of small molecule inhibitors on Zika virus induced Caspase-3 activity in human astrocytoma cells (AID 1224859). The following applies: SNB-19 ZIKV-induced caspase-3/7, luminescence, 6 h; series mostly up to 45.7 µM. In outline: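 Percent inhibition of virus-induced caspase-3/7 signal is calculated against uninfected and ZIKV-infected control cells. Cells are SNB-19, infected at 2 FFU/cell for 6 h after 1 h compound exposure.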
As to `COc1ccc(C(=O)NCc2ccc(OCCN(C)C)cc2)cc1OC`, the result was inactive.
As for `COc1ccccc1OCC(O)CO` (stereo not given), the compound was called inactive.
The same measure for `Cc1[nH]c(C)c(Cl)c(=O)c1Cl`: “inactive”; for `CCN[C@H]1CN(CCCOC)S(=O)(=O)c2sc(S(N)(=O)=O)cc21`: “inactive”.
Then `C[C@]1(Cn2ccnn2)[C@H](C(=O)O)N2C(=O)C[C@H]2S1(=O)=O`, with “inactive”.
The same measure for `CC(C)NC[C@@H](O)COc1ccc(CC(N)=O)cc1`: “inactive”; for `NC(=O)NC1NC(=O)NC1=O` (stereo not given): “inactive”.
`CC(=O)OCC(=O)[C@@]1(O)CC[C@H]2[C@@H]3CCC4=CC(=O)C=C[C@]4(C)[C@@]3(F)[C@@H](O)C[C@@]21C`: the call was inactive.
The same measure for `O=C(/C=C/c1ccc(O)c(O)c1)O[C@@H]1C[C@@](OC(=O)/C=C/c2ccc(O)c(O)c2)(C(=O)O)C[C@@H](O)[C@@H]1O`: “inactive”; for `Nc1ncnc(Nc2ccccc2)n1`: “inactive”; for `CCCCCCCC(=O)OCC(COC(=O)CCCCCCC)OC(=O)CCCCCCC`: “inactive”.
The same measure for `CCOC(N)=O`: “inactive”; for `Cc1cc(-n2nc3ccc(Cl)cc3n2)c(O)c(C(C)(C)C)c1`: “inactive”; for `Cc1c(I)c(=O)n(-c2ccccc2)n1C`: “inactive”.
The same measure for `CC(=O)N[C@@H](Cc1ccc(O)cc1)C(=O)O`: “inactive”; for `C[C@@H](N)C(=O)O`: “inactive”.
In the case of `CC(C)C[C@@H](N)C(=O)O`, the outcome was inactive.
The same measure for `CC(C)(C)NCC(O)COc1cccc2c1CCC(=O)N2` (stereo not given): “inactive”; for `CC1(C)S[C@@H]2[C@H](N=CN3CCCCCC3)C(=O)N2[C@H]1C(=O)O`: “inactive”; for `CC(C)=CCC[C@@](C)(O)[C@H]1CC=C(C)CC1`: “inactive”.
